The full list was thinned out, with hits kept by preference.
Pf Dd2 inh: qHTS Primary assay for Inhibitors of Plasmodium falciparum Dd2 growth in vitro; P. falciparum Dd2 growth, SYBR Green, 72 h; Potency, µM (series often up to 28.9 µM), for inactives: top-dose activity, negative = inhibition, usual class: inhibitors; actives 4.3% (n = 120,000); AID 1347417, 2020; active = well fitted inhibition curve with a large enough effect;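 also: plate controls were DMSO vehicle for no effect and reference drug for full effect; nearly all actives have a fitted effect of over 65% in size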
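Readout: SYBR Green fluorescence, 485 nm excitation, 535 nm emission, after ~16 h lysis at 37C. Before that, Dd2-infected red cells (2.5% hematocrit) grew 72 h with compound, 29 uM top final concentration.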
* hit, by the source's call; i = inactive; [ ] = another dose, or the depositor's remark. Potency is read from the fitted curve at half-maximal effect.

SMILES	Pf Dd2 inh
COc1ccc(OCC(=O)N2CCN(CCc3ccncc3)CC2)cc1	19%
CC(C)CC(=O)NCC(=O)N1CCCCCCNC(=O)CC1c1ccccc1 (centres undefined)	-21%
COc1ccc(C(=O)N[C@@H]2C=C[C@@H](c3c(C)nn(-c4ccccc4)c3C)C2)cc1	-24%[44.1 µM]
COc1cc(CN2CCC3(CC2)CC(O)CCO3)cc(OC)c1 (centres undefined)	-8%
Cc1ccsc1C(=O)N1CCCC(c2noc(COc3ccccc3F)n2)C1 (centres undefined)	9%
C[S+](=O)([O-])N1C[C@H](C(=O)N2CCN(c3ccccn3)CC2)C[C@@H]1c1ccc(F)cc1	i
COc1ccc(-c2nc3n(n2)C(c2ccccc2)C(C(=O)Nc2cccnc2)=C(C)N3)cc1 (centres undefined)	-4%
C=CCN(C)C(=O)C[C@@H]1c2nc(NC(=O)c3ccc(OC)cc3)sc2C[C@@H]2[C@](C)(CO)[C@H](O)CC[C@]21C	-6%
O=C(Nc1ccc(Cl)cc1)c1ccc(Cn2ccn3nc4c(c3c2=O)CCCC4)cc1	8.9µM*
O=C(c1ccccc1)N1CCn2ncc(C(=O)N3CCOCC3)c2C1	-11%
COCCNC(=O)[C@@H]1CCC[C@@H](NC(=O)c2cc(C)on2)CN(C)C(=O)C1	2%[44.1 µM]
CNc1cc(C2CC(NS(=O)(=O)c3cc(C)sc3C)C2)nc(N)n1 (centres undefined)	8.9µM*
COc1ccc(-c2noc(-c3cccn3CC(=O)Nc3ccc(C)c(C)c3)n2)cc1F	i
CC(C)c1noc(-c2cn(C3CCCN(C(=O)c4ccc5c(c4)OCO5)C3)nn2)n1 (centres undefined)	i
CN(C)c1ccc(-c2nc3cnccn3c2Nc2cccc(C(F)(F)F)c2)cc1	8.9µM*
CCCCCC(=O)Nc1nc2c(s1)C[C@@H]1[C@](C)(CO)[C@H](O)CC[C@@]1(C)[C@@H]2CC(=O)NC1CCCC1	11µM*
Cc1ccc(C2Cn3nnc(-c4noc(COc5ccccc5)n4)c3CO2)cc1 (centres undefined)	-22%
COc1cc(OC)cc(C(=O)N2CCC[C@H]2c2nc(-c3ccc(C)cc3)no2)c1	30%
Cc1cc(NC(=O)CSc2nc3c([nH]c4ccccc43)c(=O)n2-c2ccc(Cl)cc2)no1	-3%
COc1ccccc1N1CCN(C(=O)c2cn(CC(C)C)c(=O)c3c2c2ccccc2n3C)CC1	7.9µM*
COc1ccc(-c2nc3scc(CCNC(=O)c4cc(OC)cc(OC)c4)n3n2)cc1	7.1µM*
COc1cccc(CN2CCc3c(cc(C(=O)N4CCOCC4)n3C)C2)c1	-16%
COc1cccc(N2C(=O)NC(=NC3CCCC3)C23CCCN(Cc2ccsc2)C3)c1 (centres undefined)	8.9µM*
CC(C)C(=O)NCC12CCCC=C1NC(=O)CC2 (centres undefined)	-10%
O=C(CCC1CCN(S(=O)(=O)c2ccccc2)CC1)NCc1ccco1	-17%
SMILES	Pf Dd2 inh
COc1cc(OC)cc(C(=O)N2CCCN(c3cc(-c4ccc(C)c(C)c4)[nH]n3)CC2)c1	11µM*
CCCc1ccc(S(=O)(=O)N2CCC(c3c[nH]c4c(C)cccc34)CC2)cc1	-24%
CC(=O)NCC(=O)N1CC(F)(F)C[C@H]1c1nc(-c2ccccc2)no1	29%
COc1ccc(C(=O)Nc2ccc([C@H]3OCC(=O)N(Cc4cccnc4)[C@@H]3CO)cc2)cc1	i
Cc1cc(C)cc(N2C(=O)CCSC23C(=O)N(Cc2ccccc2)c2ccccc23)c1 (centres undefined)	i
CCC1=Nc2cc(C(=O)NCc3ccc(F)cc3)ccc2Sc2ccc(C)cc21	5.6µM*
COc1ccc(-c2[nH]nc3ncc(C(=O)Nc4ccn(C)n4)nc23)c(C)c1	-1%[44.1 µM]
Cc1ccccc1SC1CCN(c2cc(C3CC(O)C3)ncn2)CC1 (centres undefined)	-4%
COc1ccc(C(C)=O)cc1CSc1nc(NCc2ccc(Cl)cc2)c2ccccc2n1	i
Cc1noc(-c2cn(C3CCN(C(=O)c4sccc4C)C3)nn2)n1 (centres undefined)	i
O=C(NCc1ccc(F)cc1)[C@H]1CN2CC[C@H]1C[C@@H]2Cn1cc(C2(O)CCCC2)nn1	-3%[44.1 µM]
CC1=C[C@@H](CNC(=O)N2CCOCC2)[C@H](C(C)C)C[C@H]1Cc1nc2ccccc2[nH]1	-8%[44.1 µM]
Cc1cc(C)n(-c2nnc(Nc3ccc(C)c(C)c3)c3ccccc23)n1	-22%
CN1CC2(CCCN(C(=O)CCc3ccncc3)CC2)OC1=O (centres undefined)	-2%
COc1ccc(-c2ccnc(-c3nnc(C)n3CCN(C)C)c2)cc1OC	i
Cc1ccc(C)c(Nc2nn3c(=O)c4ccc(C(=O)NCc5ccccc5)cc4nc3s2)c1	-11%
O=C(COc1ccccc1F)c1ccc2c(c1)N(CC(=O)N1CCOCC1)C(=O)CO2	7%
O=C1NC(=NC2CCCCC2)C2(CCN(Cc3ccccc3)CC2)N1c1cc(F)cc(F)c1	60%
COc1ccc(C(=O)N2CCC(N3C(=O)C(OC)C34CCOCC4)CC2)c(OC)c1 (centres undefined)	-1%
COc1ccc(-c2noc([C@@H]3Cc4nc[nH]c4CN3Cc3cccs3)n2)cc1	i
COc1ccc(CNC(=O)N2CC3CC(C2)[C@H]2CCCC(=O)N2C3)cc1 (some centres undefined)	-4%
COCCOc1ccc2c(n1)CCN(C(=O)C1(c3ccc(OC)cc3)CC1)C2	7.1µM*
COc1ccc(C)cc1Nc1nc(-c2cccc(Cl)c2)c2c(n1)-c1ccccc1OC2	62%[0.594 µM]
COc1ccc(CN2C(=O)[C@@H]3C[C@@H](CN3C(C)C)Oc3ccccc32)cc1	26%[44.1 µM]
Cc1cc(C)c(CNC(=O)c2nc(-c3ccccc3C#N)cc3c2ccn3C(C)C)c(=O)[nH]1	i
SMILES	Pf Dd2 inh
O=C(Nc1cccc(C(F)(F)F)c1)c1cnc2c(c1)N(C(=O)CCc1ccccc1)CCC2	i
Cc1nc2ccc(Cc3nc(-c4cccnn4)no3)cc2[nH]1	11%
Cc1ccc(NC(=O)N2CCC(CCNC(=O)Cc3cccc(F)c3)CC2)cc1	i
CCc1ccc(CNCc2c(C(=O)O)n(Cc3ccc(C)cc3)c3cc(C)ccc23)cc1	5µM*
CCOC(=O)C1CCCCC(=O)N1 (centres undefined)	22%
O=C1NCCOCCCN(C(=O)CC2CCCC2)[C@H]2CCCC[C@@H]12	-23%
O=c1[nH]c(C2CCCN(Cc3ccsc3)C2)nn1-c1ccccc1 (centres undefined)	i
CCc1cccc(NC(=O)CN2C(=O)NC3(CCC(C)CC3)C2=O)c1 (centres undefined)	-17%
Cn1cnnc1CC1CCN(C(=O)c2ccccc2F)CC1	-23%
O=C(O)CCn1ncc2cc(OC3CCN(C(=O)CC4CC4)CC3)ccc21	-3%[44.1 µM]
COc1ccc(NC(=O)N2Cc3[nH]cnc3C[C@H]2c2nc(-c3ccc(OC)cc3)no2)cc1	i
CCOc1cc(C(=O)Nc2ccc(-c3cn4cccnc4n3)cc2)cc(OCC)c1OCC	-17%
O=C(NC1CCN(c2cc(-c3ccc(F)cc3)[nH]n2)C1)c1ccc2[nH]ccc2c1 (centres undefined)	5µM*
CCc1nc(-c2ccccc2)n2cc[nH]c(=O)c12	i
Cc1ccccc1Cn1cc(-c2ccncc2)cc1C(=O)N(C)Cc1ccco1	3.5µM*
COc1ccc(CCN2Cc3cc(NC(=O)Cc4ccccc4)ccc3OC(C)C2=O)cc1 (centres undefined)	-7%
COc1cccc(NC(=O)N(CCC(C)C)C2CCN(C(C)C)CC2)c1	i
CC(C)NC(=O)N1CCOc2ccc(CCC(=O)O)cc2C1	7%

Compound activity deposited in PubChem by National Center for Advancing Translational Sciences (NCATS).
